Several values for one entry are separate records, joined by “and”; a condition that tells them apart may be missing. Identical values can stand only once. Records with an inconclusive call do not appear. Entries that show only a call come without a potency. A structure can be active in one record and inactive in another. Activity calls are given as the source filed them. Unless noted, calls follow the shape of the dose curve; as a rule, active = well fitted curve in the direction sought with a large enough effect in the repeat runs; inconclusive = weak or mixed curves; inactive = no such curve, though single readings can be large; an effect the other way counts as inactive or inconclusive.
Key:
[1] = qHTS assay to identify small molecule antagonists of the estrogen related receptor (ERR) signaling pathway from Tox21 library - cell viability counter screen (AID 1224834); also: nearly all actives have a fitted effect of over 30% in size; also: potency is read from the fitted curve at half-maximal effect
Procedure, shortened: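 Counter screen run in ERR cells (2,000 cells/well): cells pre-incubated 6 h, then treated with compounds for 17.5 h at 37 C. Fluorescence was read 30 min after CellTiter-Fluor addition.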

[2] = qHTS assay to identify small molecule agonists of the constitutive androstane receptor (CAR) signaling pathway - cell viability counter screen (AID 1224836); also: nearly all actives have a fitted effect of over 45% in size; also: potency is read from the fitted curve at half-maximal effect
Procedure, shortened: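 Double-stable HepG2 hepatoma cells (hCAR plus CYP2B6-2.2kb) are treated for 23 h at 37 C with test compounds in 15-point concentration series. PK11195 at 0.75 uM final is co-added. Cell viability is quantified by CellTiter-Fluor.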

[3] = qHTS assay to identify small molecule antagonists of the constitutive androstane receptor (CAR) signaling pathway - cell viability counter screen (AID 1224837); also: nearly all actives have a fitted effect of over 45% in size; also: potency is read from the fitted curve at half-maximal effect
Procedure, shortened: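 CITCO at 50 nM final was added alongside compounds (15 concentrations) to double-stable hCAR/CYP2B6-2.2kb HepG2 cells. Following 23 hr at 37 C, cell viability was quantified by CellTiter-Fluor fluorescence intensity.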

[4] = qHTS assay to identify small molecule antagonists of the estrogen related receptor signaling pathway with the pleiotropic PPARgamma coactivator (PGC) from Tox21 10K library - cell viability counter screen (AID 1224840; active = well fitted cell-killing curve with a large enough effect in the repeat runs, not every such curve was filed as active; also: nearly all actives have a fitted effect of over 40% in size; also: potency is read from the fitted curve at half-maximal effect)
Procedure, shortened: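 Readout: fluorescence intensity from CellTiter-Fluor after 30 min at 37 C/5% CO2. Preceded by 17.5 h treatment of PGC/ERR cells with DMSO-dissolved compounds, added 6 h post-seeding.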

[5] = biological target: Thyrotropin receptor (Homo sapiens) (UniProt P16473); experiment: qHTS assay to identify small molecule agonists of the thyroid stimulating hormone receptor (TSHR) signaling pathway (AID 1224843; calls by dose curve; also: nearly all actives have a fitted effect of over 45% in size)
Chain of Thyrotropin receptor (Homo sapiens) (P16473 whole entry, looked up): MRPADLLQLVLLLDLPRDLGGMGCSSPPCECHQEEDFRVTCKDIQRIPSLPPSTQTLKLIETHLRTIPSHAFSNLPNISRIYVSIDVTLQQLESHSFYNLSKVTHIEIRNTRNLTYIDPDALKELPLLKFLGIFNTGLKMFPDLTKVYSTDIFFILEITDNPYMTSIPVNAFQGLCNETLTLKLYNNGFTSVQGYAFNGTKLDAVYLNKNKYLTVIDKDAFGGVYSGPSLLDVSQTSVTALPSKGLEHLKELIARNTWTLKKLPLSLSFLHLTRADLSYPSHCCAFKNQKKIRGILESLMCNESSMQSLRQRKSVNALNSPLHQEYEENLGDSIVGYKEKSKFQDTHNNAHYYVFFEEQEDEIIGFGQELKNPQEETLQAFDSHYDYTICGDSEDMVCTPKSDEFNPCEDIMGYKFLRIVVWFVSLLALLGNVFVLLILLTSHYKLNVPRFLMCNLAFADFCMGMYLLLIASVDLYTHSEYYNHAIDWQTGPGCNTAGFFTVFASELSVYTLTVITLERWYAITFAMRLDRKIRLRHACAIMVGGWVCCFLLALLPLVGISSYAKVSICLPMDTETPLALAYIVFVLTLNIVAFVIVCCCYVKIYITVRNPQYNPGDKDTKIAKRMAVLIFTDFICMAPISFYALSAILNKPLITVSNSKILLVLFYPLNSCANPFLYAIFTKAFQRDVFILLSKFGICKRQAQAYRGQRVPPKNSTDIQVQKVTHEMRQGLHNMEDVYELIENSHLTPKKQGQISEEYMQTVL
Procedure, shortened: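 Using 15 concentrations per compound in triplicate, cAMP production was monitored in TSHR-HEK293 cells after 30 min compound incubation at RT; HTRF reagents followed, with fluorescence intensity recorded after 1 h.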

[6] = qHTS assay to identify small molecule agonists of the hypoxia (HIF-1) signaling pathway - cell viability counter screen (AID 1224844; calls by dose curve; also: nearly all actives have a fitted effect of over 50% in size; also: potency is read from the fitted curve at half-maximal effect)
Procedure, shortened: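 In this counter screen, HRE-bla ME-180 cell viability after 17 hrs of compound exposure at 37C was read by CellTiter-Glo luminescence, multiplexed with the beta-lactamase reporter measurement.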

[7] = qHTS assay to identify small molecule agonists of H2AX (AID 1224845; active = well fitted activation curve with a large enough effect in the signal ratio in the repeat runs, not every such curve was filed as active; the % refers to the signal ratio; also: potency is read from the fitted curve at half-maximal effect)
Procedure, shortened: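 Wild-type CHO-K1 cells plated overnight, then exposed 3 hr at 37C to compounds at 15 concentrations (0.76% DMSO). Lysed, then HTRF anti-pH2AX(S139)-cryptate/anti-H2AX-d2 detection after 24 hr at room temperature; emissions 665 and 620 nm.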

[8] = qHTS assay to identify small molecule agonists of H2AX - cell viability counter screen (AID 1224847; calls by dose curve; also: nearly all actives have a fitted effect of over 30% in size; also: potency is read from the fitted curve at half-maximal effect)
Procedure, shortened: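 For this counter screen, overnight-attached CHO-K1 cells received test compounds (15 concentrations, 0.76% DMSO final); 3 hr later at 37C, CellTiter-Glo reagent was added and luminescence recorded after 30 min at room temperature.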

[9] = qHTS RealTime-Glo MT Cell Viability Assay in HEK293 cells - 32 hour (AID 1224868); also: nearly all actives have a fitted effect of over 50% in size; also: potency is read from the fitted curve at half-maximal effect
Procedure, shortened: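 Quantitative high-throughput screen of the Tox21 10K library in HEK293: cells and RealTime-Glo reagents plated together, compound added at 5 h, luminescence monitored through 40 h at 37 C.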

[10] = A CellTox Green Cytotoxicity Assay to monitor cytotoxicity in HEK293 cells - 0 hour (AID 1224869); also: nearly all actives have a fitted effect of over 50% in size
Procedure, shortened: (§1)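 Real-time, in one plate: 600 HEK293 cells/well with dead-cell DNA dye, pinned compound after 5 h, 37 C incubation over 40 h; viable cells give no appreciable fluorescence.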

[11] = qHTS RealTime-Glo MT Cell Viability Assay in HepG2 cells - 40 hour (AID 1224870); also: nearly all actives have a fitted effect of over 50% in size; also: potency is read from the fitted curve at half-maximal effect
Procedure, shortened: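 HepG2 cells mixed with RealTime-Glo MT reagents (NanoLuc plus cell-permeant prosubstrate) were seeded at 600 cells/well, incubated 5 h at 37 C/5% CO2, then pinned with compounds in DMSO; nonlytic luminescence tracked viability during 40 h treatment.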

[12] = A CellTox Green Cytotoxicity Assay to monitor cytotoxicity in HEK293 cells - 40 hour (AID 1224871); also: nearly all actives have a fitted effect of over 45% in size; also: potency is read from the fitted curve at half-maximal effect
Procedure, shortened: as §1

[13] = biological target: Luciferin 4-monooxygenase (Photinus pyralis) (UniProt P08659); experiment: qHTS assay to identify small molecule inhibitors of firefly luciferase (AID 1224835); also: nearly all actives have a fitted effect of over 25% in size
Chain of Luciferin 4-monooxygenase (Photinus pyralis) (P08659 whole entry, looked up): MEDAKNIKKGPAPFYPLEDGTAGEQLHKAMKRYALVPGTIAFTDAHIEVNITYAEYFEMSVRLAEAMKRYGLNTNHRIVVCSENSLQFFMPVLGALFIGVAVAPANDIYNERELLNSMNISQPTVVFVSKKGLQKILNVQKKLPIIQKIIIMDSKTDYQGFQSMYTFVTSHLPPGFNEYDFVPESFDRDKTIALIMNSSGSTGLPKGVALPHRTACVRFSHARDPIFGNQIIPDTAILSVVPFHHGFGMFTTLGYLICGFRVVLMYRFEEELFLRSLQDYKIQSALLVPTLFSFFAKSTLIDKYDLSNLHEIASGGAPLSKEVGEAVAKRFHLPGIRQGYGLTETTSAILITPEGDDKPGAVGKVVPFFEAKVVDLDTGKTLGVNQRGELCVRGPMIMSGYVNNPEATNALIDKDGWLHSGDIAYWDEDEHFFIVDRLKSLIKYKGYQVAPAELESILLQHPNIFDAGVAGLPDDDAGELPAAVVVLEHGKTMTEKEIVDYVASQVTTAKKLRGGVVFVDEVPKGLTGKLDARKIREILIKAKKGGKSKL
Procedure, shortened: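 Quantitative HTS format; KM concentrations of both substrates. Purified P. pyralis FLuc activity quantified from luminescence images.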

[14] = biological target: Nuclear receptor subfamily 1 group I member 3 (Homo sapiens) (UniProt Q14994); experiment: qHTS assay to identify small molecule agonists of the constitutive androstane receptor (CAR) signaling pathway (AID 1224839); also: nearly all actives have a fitted effect of over 15% in size
Chain of Nuclear receptor subfamily 1 group I member 3 (Homo sapiens) (Q14994 whole entry, looked up): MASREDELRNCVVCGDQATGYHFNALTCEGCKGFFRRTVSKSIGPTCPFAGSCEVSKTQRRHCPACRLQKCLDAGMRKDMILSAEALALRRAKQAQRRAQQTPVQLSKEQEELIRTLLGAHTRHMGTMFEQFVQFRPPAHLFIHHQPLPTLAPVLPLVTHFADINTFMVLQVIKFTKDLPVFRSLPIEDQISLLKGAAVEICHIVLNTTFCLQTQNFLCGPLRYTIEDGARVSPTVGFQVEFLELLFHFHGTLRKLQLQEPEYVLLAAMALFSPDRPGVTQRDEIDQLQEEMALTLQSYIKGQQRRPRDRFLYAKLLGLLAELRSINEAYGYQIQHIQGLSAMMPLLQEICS
Procedure, shortened: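 Readout: firefly luciferase luminescence via ONE-Glo. System: HepG2 double-stable for hCAR and CYP2B6-2.2kb. Conditions: 15-point compound titration, PK11195 at 0.75 uM final, 24 h incubation.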

[15] = qHTS assay to identify small molecule agonists of the estrogen related receptor signaling pathway with the pleiotropic PPARgamma coactivator (PGC) from Tox21 10K library (AID 1224842); also: nearly all actives have a fitted effect of over 15% in size
Procedure, shortened: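 PGC/ERR reporter cells (NTP line) were seeded 2,000 per well, rested 6 h at 37 C/5% CO2, then pin-dosed with compounds in DMSO for 18 h at 37 C; luciferase read by One-Glo luminescence after 30 min at room temperature.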

[16] = qHTS assay to identify small molecule agonists of the estrogen related receptor (ERR) signaling pathway from Tox21 library (AID 1224849; calls by dose curve; also: nearly all actives have a fitted effect of over 15% in size); details: ERR reporter cell line, ONE-Glo luciferase, 18 h
Procedure, shortened: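 Luciferase activity in ERR pathway reporter cells served as the agonist readout; exposure lasted 18 h at 37 C, with ONE-Glo detection after 30 min at room temperature.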

[17] = qHTS RealTime-Glo MT Cell Viability Assay in HepG2 cells - 24 hour (AID 1224867)
Procedure, shortened: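 Compound treatment began 5 h after plating HepG2 cells (600/well) with NanoLuc luciferase and prosubstrate. Plates stayed at 37 C for 40 h; luminescence was captured at six time points, 0 h through 40 h.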

[18] = biological target: Nuclear receptor subfamily 1 group I member 3 (Homo sapiens) (UniProt Q14994); experiment: qHTS assay to identify small molecule antagonists of the constitutive androstane receptor (CAR) signaling pathway (AID 1224838); also: nearly all actives have a fitted effect of over 40% in size; also: potency is read from the fitted curve at half-maximal effect
Procedure, shortened: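 Inhibition of CITCO-driven (50 nM final) CYP2B6 reporter expression is measured in HepG2 cells stably carrying hCAR. Fifteen compound concentrations are applied for 24 h at 37 C, followed by luciferase luminescence.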

[19] = qHTS assay to identify small molecule agonists of the hypoxia (HIF-1) signaling pathway (AID 1224846; active = well fitted activation curve with a large enough effect in the signal ratio in the repeat runs, not every such curve was filed as active; the % refers to the signal ratio)
Procedure, shortened: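 ME-180 HRE-bla reporter cells; compounds in DMSO, 17 h at 37C; read-out beta-lactamase via CCF4-AM FRET.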

## O=C1NS(=O)(=O)c2ccccc21
[1]
  Potency: inactive
[2]
  Potency: inactive
[3]
  Potency: inactive
[4]
  Potency: inactive
[5]
  Potency: inactive
[6]
  Potency: inactive
[7]
  Potency: inactive
[8]
  Potency: inactive
[9]
  Potency: inactive
[10]
  Potency: inactive
[11]
  Potency: inactive
[12]
  Potency: inactive

## C1CCC(C(CC2CCCCN2)C2CCCCC2)CC1 (configuration not stated)
[1]
  Potency: 29.8 µM (active)
[13]
  Potency: inactive
[14]
  Potency: inactive
[4]
  Potency: 29.8 µM (active)
[15]
  Potency: inactive
[7]
  Potency: 6.95 µM (active)
[8]
  Potency: 55.2 µM (active)
[16]; at 42.5 µM (top of the series)
  activity change, positive = activation: -54.8% (inactive)
[17]
  Potency: 5.35 µM (active)
[9]
  Potency: 10.7 µM (active)
[10]
  Potency: inactive
[11]
  Potency: 5.35 µM (active)
[12]
  Potency: 16.9 µM (active)

## CN(C)CCOC(c1ccccc1)c1ccccc1
[1]
  Potency: inactive
[13]
  Potency: inactive
[2]
  Potency: inactive
[3]
  Potency: inactive
[4]
  Potency: inactive
[5]
  Potency: inactive
[6]
  Potency: inactive
[7]
  Potency: inactive
[8]
  Potency: inactive
[9]
  Potency: inactive
[10]
  Potency: inactive
[11]
  Potency: inactive
[12]
  Potency: inactive

## COc1ccc2cc(S(=O)(=O)N[C@H](CC(=O)N[C@H](Cc3ccc(CN4[C@H](C)CCC[C@@H]4C)cc3)C(=O)N(C)C(C)C)c3ccc4c(c3)OCO4)ccc2c1
[13]
  Potency: inactive
[2]
  Potency: 23 µM (active)
[3]
  Potency: 25.8 µM (active)
[18]
  Potency: 41 µM (active)
[14]
  Potency: inactive
[4]
  Potency: 29 µM (active)
[15]
  Potency: inactive
[5]
  Potency: inactive
[6]
  Potency: 10.4 µM (active)
[16]; at 92.4 µM (top of the series)
  activity change, positive = activation: -76% (inactive)
[9]
  Potency: 26.1 µM (active)
[10]
  Potency: inactive
[11]
  Potency: 52 µM (active)
[12]
  Potency: 52 µM (active)

## CNNCc1ccc(C(=O)NC(C)C)cc1
[1]
  Potency: inactive
[2]
  Potency: inactive
[3]
  Potency: inactive
[18]
  Potency: inactive
[4]
  Potency: inactive
[5]
  Potency: inactive
[6]
  Potency: inactive
[7]
  Potency: inactive
[19]
  outcome: inactive
[8]
  Potency: inactive
[9]
  Potency: inactive
[10]
  Potency: inactive
[11]
  Potency: inactive
[12]
  Potency: inactive

## C=CCc1ccc(O)c(OC)c1
[13]
  Potency: inactive
[2]
  Potency: inactive
[3]
  Potency: inactive
[18]
  Potency: inactive
[14]
  Potency: inactive
[4]
  Potency: inactive
[5]
  Potency: inactive
[6]
  Potency: inactive
[7]
  Potency: inactive
[8]
  Potency: inactive
[9]
  Potency: inactive
[10]
  Potency: inactive
[11]
  Potency: inactive
[12]
  Potency: inactive

## CCCCCCCCCCCCCCCC[N+](C)(C)Cc1ccccc1
[1]
  Potency: 63.1 µM (active) and 49.4 µM (active) and 23.7 µM (active)
[13]
  Potency: inactive
[2]
  Potency: inactive
[18]
  Potency: inactive
[14]
  Potency: inactive
[4]
  Potency: 63.1 µM (active) and 49.4 µM (active) and inactive
[15]
  Potency: inactive
[6]
  Potency: inactive and 44.4 µM (active)
[7]
  Potency: inactive
[8]
  Potency: 117 µM (active) and 45.8 µM (active) and 49.2 µM (active)
[16]; at 42.5 µM (top of the series)
  activity change, positive = activation: -56.4% (inactive)
[16]; at 92.4 µM (top of the series)
  activity change, positive = activation: -78.7% (inactive) and -80.7% (inactive)
[17]
  Potency: 22.6 µM (active) and 15.8 µM (active) and 10.7 µM (active)
[9]
  Potency: 7.14 µM (active) and 11.2 µM (active) and 3.38 µM (active)
[10]
  Potency: inactive
[11]
  Potency: 14.2 µM (active) and 12.5 µM (active) and 8.49 µM (active)
[12]
  Potency: 50.5 µM (active) and 39.6 µM (active) and 23.9 µM (active)

— PubChem BioAssay (Tox21)
